# Source: PubChem BioAssay
# Rab9 promoter act: activators of Rab9 promoter. Huh7 Rab9 promoter-luciferase reporter, luminescence, 24 h. 320,000 tested, 2.8% active. Potency, µM (series often up to 9.22 µM), inactives show at the top dose activation, negative = inhibition, most hits filed as activators. AID 485297; also: % of control where 0% means no effect; nearly all actives have a fitted effect of over 60% in size
#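 Huh7 reporter line, Rab9 promoter upstream of luciferase. Compound exposure 24 h at 37 °C in reduced-serum medium with 10% FBS. Read-out: luminescence.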
# ELG1 genotox: induces genotoxicity in HEK293T cells with luciferase-tagged ELG1 | AID 504466 | 330,000 tested, 1.3% active | Potency, µM (top dose mostly 46 µM), for inactives: top-dose activity change, positive = activation, hits mostly activators | HEK293T ELG1-luciferase reporter, luminescence, 16 h; also: % of control where 0% means no effect; nearly all actives have a fitted effect of over 60% in size
#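 Genotoxic stress is detected as increased luminescence from luciferase-tagged ELG1 in HEK293T cells, measured with ONE-Glo after a 16 hr treatment at 37 °C.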
# FLuc modulator: inhibits or activates purified firefly luciferase, miR-21 counter-screen; 360,000 tested, 6.9% active; purified FLuc, Km substrates, luminescence inhibition; Potency, µM (doses to about 57.5 µM), inactives show top-dose activity change, negative = inhibition, actives largely listed as inhibitors; P08659;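 also: plate controls were vehicle for no effect and reference inhibitor for full effect; nearly all actives have a fitted effect of over 55% in size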
# Target sequence (P08659 whole entry, looked up): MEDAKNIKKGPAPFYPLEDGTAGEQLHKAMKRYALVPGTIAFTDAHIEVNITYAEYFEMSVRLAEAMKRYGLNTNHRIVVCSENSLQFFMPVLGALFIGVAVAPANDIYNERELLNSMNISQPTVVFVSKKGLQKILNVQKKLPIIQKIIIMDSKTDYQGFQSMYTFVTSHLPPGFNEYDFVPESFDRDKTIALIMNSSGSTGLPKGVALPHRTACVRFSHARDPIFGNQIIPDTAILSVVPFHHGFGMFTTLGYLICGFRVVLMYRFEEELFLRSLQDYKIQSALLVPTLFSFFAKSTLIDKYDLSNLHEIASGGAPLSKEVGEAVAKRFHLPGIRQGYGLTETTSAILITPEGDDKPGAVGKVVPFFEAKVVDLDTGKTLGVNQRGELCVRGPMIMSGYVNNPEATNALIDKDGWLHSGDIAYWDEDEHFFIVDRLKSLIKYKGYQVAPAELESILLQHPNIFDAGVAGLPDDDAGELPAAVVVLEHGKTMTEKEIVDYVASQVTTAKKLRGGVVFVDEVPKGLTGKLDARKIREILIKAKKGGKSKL
#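 Purified P. pyralis luciferase, 10 nM final, with Km-level 10 uM D-luciferin and 10 uM ATP in 50 mM Tris acetate pH 7.5, 10 mM Mg acetate, 0.01% Tween-20, 0.05% BSA; 6-point qHTS titration about 60 µM downward; luminescence read.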
# NPC1 prom act: activators of NPC1 promoter; Huh7 NPC1 promoter luciferase reporter, 24 h; Potency, µM (series often up to 9.22 µM), for the others: at the top dose activation, actives largely listed as activators; 320,000 tested, 2.4% active; AID 485313; also: % of control where 0% means no effect; nearly all actives have a fitted effect of over 60% in size
#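 Quantitative HTS used a cell-based reporter: Huh7 cells stably bearing the NPC1 promoter upstream of luciferase were treated with compounds for 24 h, and promoter activation was read as luminescence.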
# ELG1 DNA repair: blocks ELG1-dependent DNA repair in HEK293T cells; Potency, µM (series often up to 46.1 µM), inactives show at the highest dose activity change, negative = inhibition, usual class: inhibitors; HEK293T ELG1-luciferase reporter, luminescence, 16 h; DNA damage induced by 5-fluorouridine; 330,000 tested, 2.3% active; also: % is scaled to controls: 0 for no effect and ±100 for the full control effect; nearly all actives have a fitted effect of over 55% in size
#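 5-Fluorouridine DNA damage + compound/DMSO, 2,000 cells/well, 16 h, 37 °C/5% CO2. ONE-Glo, 30 min RT, luminescence. Readout = decrease in reporter signal.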
# SMN2 splice up: enhancers of SMN2 splice variant expression. AID 1458. HEK293 SMN2-luciferase splicing reporter, luminescence, 30-36 h. 210,000 tested, 2.8% active. Potency, µM (series often up to 46.1 µM), inactives show at the highest dose activity change, positive = activation, actives largely listed as activators; also: % of control where 0% means no effect; nearly all actives have a fitted effect of over 55% in size
#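 HEK293 cells carry an SMN2 […]–luciferase reporter in which exon 7 inclusion puts luciferase in frame. Cells were plated 10-12 h before compound addition, then incubated 30-36 h at 37C. ONE-Glo luminescence was read; sodium butyrate at 4.5 mM final served as control.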
# Active calls of the source: *; u = inconclusive; x = no result given; [ ] = remark or other dose. Hits are enriched below; roughly 9.2% of the tested compounds scored in any of these assays. Calls follow the shape of the dose curve; as a rule, active = well fitted curve in the direction sought with a large enough effect; inconclusive = small, poorly fitted or top-dose-only effect, or another doubt; inactive = no such curve, though single readings can be large; an effect the other way counts as inactive or inconclusive. Potency is read from the fitted curve at half-maximal effect.
SMILES,Rab9 promoter act,ELG1 genotox,FLuc modulator,NPC1 prom act,ELG1 DNA repair,SMN2 splice up
CC1=C(C(=O)Nc2cc(C(=O)N3CCN(c4cccc(C)c4C)CC3)ccc2C)SCCO1,-2%,-17%,2%,-7%,18µM*,x
COc1ccc(NC(=O)c2onc(C)c2Cl)cc1,3.2µM*,u,15µM*,3.5µM*,u,x
O=C(O)C1CCCCN1C(=O)c1ccc(S(=O)(=O)N2CCCC2)cc1 (stereo not given),-9%,1%,-1%,1%,-1%,x
COCCN(C(=O)CCC(=O)Nc1cc(C)on1)C(C(=O)NC1CCCC1)c1ccccc1C (stereo not given),2%,1%,2%,-2%,6%,x
O=C1O/C(=C/c2ccccc2)N=C1c1ccccc1,0%,0%,2.7µM*,-1%,1%,7%
CC(=O)N1c2ccc(S(=O)(=O)N(C)CC(=O)Nc3cccc(C)c3)cc2CC1C (stereo not given),-3%,0%[9.26 µM],4%,0%,0%,x
O=C(NCc1ccccc1F)C1CCN(c2nn3cc(-c4ccc(F)cc4)nc3s2)CC1,x,x,-3%,x,x,x
C/C(=N\NC(=O)c1ccccc1OCCOc1ccccc1)c1ccccc1F,2%,-10%,u,-3%,18µM*,x
CN(C)c1ccc(CNC(=O)c2cccc(NC(=O)N3CCSc4ncccc43)c2)cc1,x,x,0%,x,x,x
CSc1ccc(/C=N/Nc2nc(C)cc(=O)[nH]2)cc1,26%,10%,u,16%,u,23%
CCN(CC)c1ccc(/C=C/c2cc(-c3ccccc3)c3ccccc3n2)cc1,-4%,-1%,u,-7%,12%,x
CCCNC(=O)c1c(NC(=O)c2ccccc2)sc2c1CCC(C(C)(C)C)C2 (stereo not given),x,x,-3%,x,x,16%
Cc1ccc(-c2nc(CCNC(=O)c3ccc(C)c(C)c3)cs2)cc1,x,x,24µM*,x,x,x
O/N=C/c1cn(-c2ccccc2)nc1-c1ccc2c(c1)OCCO2,10%,9%,u,13%,u,13%
Cc1cccc(C)c1NC(=O)/C(C#N)=C/c1cccs1,15%,2%,0%,-8%,-12%,-6%
Cc1occc1C(=O)N/N=C/C=C/c1ccc(N(C)C)cc1,2.5µM*,u,24µM*,4.5µM*,u,x
CCCC(=O)NC(=S)Nc1ccc(N2CCN(C(=O)c3cccs3)CC2)cc1,-11%,-15%,-5%,-2%,16µM*,-6%
COc1ccc(C(=O)NCC(=O)OCC(=O)NC23CC4CC(CC(C4)C2)C3)cc1,x,4%,x,x,u,x
CCCc1nc2sc3c(c2c(=O)n1NC(=O)CCC(=O)O)CCCC3,-2%,-10%,u,-1%,12%,10%
c1ccc(-c2noc(-c3ccc4c(c3)OCO4)n2)nc1,u,u,0.24µM*,u,u,0.5µM*
Cc1cc(N2CCN(C)CC2)ccc1NC(=O)c1c2c(nc3ccccc13)CCN(Cc1ccccc1)C2,-32%,23µM*,-8%,-41%,u,-70%
c1ccc(CNc2ccnc(-c3ccc4c(c3)OCO4)n2)cc1,x,x,x,x,x,13µM*
O=C(N/N=C/c1cc([N+](=O)[O-])cc(Br)c1O)C12CC3CCC(CC(C3)C1)C2,-6%,-9%,-2%,-1%,23µM*,x
Cc1ccc(NC(=S)c2ccc3ccccc3n2)c(C)c1,1.6µM*,u,11µM*,1.1µM*,u,x
Cc1ccc(Cn2cc(C(=O)c3ccc(F)cc3)c(=O)c3cc4c(cc32)OCCO4)cc1,-5%,-2%,-6%,0%,21µM*,0%
SMILES,Rab9 promoter act,ELG1 genotox,FLuc modulator,NPC1 prom act,ELG1 DNA repair,SMN2 splice up
COc1ccc2c(C)cc(N3CCOCC3)nc2c1,24%,8%,u,21%,u,13%
CCOc1cc(CNCc2ccccc2)ccc1OCc1ccc(Cl)cc1,-1%[1.84 µM],-6%,1%,-12%,u,x
CC(=O)Nc1ccc(S(=O)(=O)N2CCCC(C(=O)N3CCN(c4ccccc4)CC3)C2)cc1 (stereo not given),-5%,-14%,10%,-1%,21µM*,x
Cc1nc2ccccc2c(=O)n1NC(=O)c1c(F)cccc1F,1%[1.84 µM],0%,-2%,1%,0%,x
O=C(NCCc1cn2ccccc2n1)c1cc(COc2ccc3ncccc3c2)on1,-14%,-15%,u,-16%,8.2µM*,x
CCOc1cc(/C=C2\NC(=S)N(c3c(C)n(C)n(-c4ccccc4)c3=O)C2=O)ccc1O,-5%,2%,-1%,-4%,-1%,3%
Cc1ccc2nc(-c3cccc(NC(=O)CSc4ccc(Cl)cc4)c3)oc2c1,x,x,1.7µM*,x,x,u
CCOC(=O)c1c(C)oc2nc(C)nc(NCc3ccc(OC)cc3)c12,x,x,-14%,x,x,x
CC(=O)Nc1ccc2nc(-c3cccn3C)[nH]c2c1,u,u,u,27%,u,x
CNC(=O)Cn1ncc2c(C)n(Cc3ccc(C)cc3)c(C)c2c1=O,4%,2%,-1%,-5%,4%,-21%
Cc1cc(Oc2ccc(=O)[nH]n2)nc(Cl)n1,3.2µM*,u,15µM*,1µM*,u,x
COc1ccc(C(=O)[C@H](Br)[C@H](Br)C(=O)O)cc1,x,x,x,x,x,-4%[9.22 µM]
CCn1c(C)cc(/C=C2\NC(=O)N(Cc3ccccc3)C2=O)c1C,3%,0%,-15%,8%,u,-5%
CCOc1ccc(-c2nc(-c3cccs3)c(CC(=O)O)s2)cc1OC,u,u,3µM*,17%,u,15%
CCOC(=O)c1sc(NC(=O)c2ccc(S(=O)(=O)N3CCCCC3)cc2)nc1-c1ccccc1,-3%,-8%,3%,-1%,21µM*,-61%
COC(=O)c1ccc(OCC2c3cc(OC)c(OC)cc3CCN2C(=O)c2ccccc2F)cc1 (stereo not given),x,x,0%,x,x,x
CCOC(=O)c1cccc(NC(=O)CC2C(=O)N(c3ccc(F)cc3)C(=O)N2C(C)C)c1 (stereo not given),x,x,2%,x,x,x
c1c2c(cc3sc(N4CCOCC4)nc13)OCCO2,0.5µM*,0.33µM*,0.95µM*,0.4µM*,u,1.1µM*
Nc1c(C(=O)Nc2ccccc2Cl)c2ccccn2c1C(=O)c1ccc(Cl)cc1,x,x,1%,x,x,-3%
O=C(Nc1ccc2c(c1)OCO2)c1ccc(Br)s1,1.6µM*,1.8µM*,3.4µM*,1.8µM*,u,13µM*
Cc1ccn2cc(CSc3ccccc3)nc2c1,1.4µM*,3.7µM*,4.8µM*,1.3µM*,u,13µM*
